Assay results taken from the supplement of paper PMC10849652.
Of roughly 7,900 targets only a part is listed; those with a hit were picked by preference. About 0.6% of all pairs of compound and target were hits. Unmarked numbers belong to inactive results.

Tests used:
Experiment in all cases: log2 fold change, soluble protein after heating vs DMSO (PISA); higher = thermal stabilisation; K562 cells, 10 uM, 30 min; active = over 0.2 and 3.5 SD of the protein, either way, in both replicates (recomputed)
[1] = compound: Cc1ccc(NC(=O)c2ccc(CN3CC[C@H](N(C)C)C3)c(C(F)(F)F)c2)cc1Nc1nccc(-c2cncnc2)n1 [bafetinib]
Summary of the method: (§1)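 K562 cells (2×10^6 cells/mL) were treated with 10 μM compound for 30 min, and aliquots were heated for 3 min over 48°C-58°C. Pooled aliquots were extracted in PBS with 0.5% NP-40 at 4°C, and the supernatant after 21,000xg for 90 min was measured by TMTpro 16plex LC-MS/MS with channel sums equalised. Reported thermal stability, relative to control samples and from duplicates, is a log2 fold change.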

[2] = compound: Cc1cccc(CC(=O)N2CCc3c2ccc(-c2cn(C)c4ncnc(N)c24)c3F)n1
Summary of the method: as §1

[3] = compound: Cc1cn(-c2cc(NC(=O)c3ccc(C)c(Nc4nccc(-c5cccnc5)n4)c3)cc(C(F)(F)F)c2)cn1 [nilotinib]
Summary of the method: as §1

[4] = compound: Cc1nc(Nc2n[nH]c3c2CN(C(=O)N[C@H](CN(C)C)c2ccccc2)C3(C)C)c2sccc2n1
Summary of the method: as §1

[5] = compound: Cc1nc(Nc2ncc(C(=O)Nc3c(C)cccc3Cl)s2)cc(N2CCN(CCO)CC2)n1 [dasatinib]
Summary of the method: as §1

[6] = compound: Cc1ncc(-c2ccnc(Nc3ccc(S(C)(=O)=O)cc3)n2)n1C(C)C
Summary of the method: as §1

[7] = compound: Cn1cc(-c2ccc3c(c2)CCN3C(=O)Cc2cccc(C(F)(F)F)c2)c2c(N)ncnc21
Summary of the method: as §1

[8] = compound: Cn1cc(-c2ccc3nnc(C(F)(F)c4ccc5ncccc5c4)n3n2)cn1
Summary of the method: as §1

[9] = compound: Cn1cncc1[C@@](N)(c1ccc(Cl)cc1)c1ccc2c(c1)c(-c1cccc(Cl)c1)cc(=O)n2C [tipifarnib]
Summary of the method: as §1

[10] = compound: FC(F)(F)c1ccc(/C=C/c2nc(COc3ccc(CCCCn4ccnn4)cc3)co2)cc1 [mubritinib]
Summary of the method: as §1

UniProt Q9UH92, sequence (Q9UH92 whole entry, looked up): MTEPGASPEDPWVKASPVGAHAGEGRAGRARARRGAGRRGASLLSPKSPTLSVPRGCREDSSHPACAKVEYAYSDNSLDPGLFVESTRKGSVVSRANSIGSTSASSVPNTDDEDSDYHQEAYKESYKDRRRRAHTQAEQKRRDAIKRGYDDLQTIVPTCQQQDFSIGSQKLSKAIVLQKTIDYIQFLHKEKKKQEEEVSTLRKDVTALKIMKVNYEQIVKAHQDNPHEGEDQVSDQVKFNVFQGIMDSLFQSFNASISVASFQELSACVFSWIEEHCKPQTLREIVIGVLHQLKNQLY
UniProt Q69YL0, sequence (Q69YL0 whole entry, looked up): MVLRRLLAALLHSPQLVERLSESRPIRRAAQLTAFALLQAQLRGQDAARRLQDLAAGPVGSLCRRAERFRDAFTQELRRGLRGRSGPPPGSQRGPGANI
UniProt Q9H3L0, sequence (Q9H3L0 whole entry, looked up): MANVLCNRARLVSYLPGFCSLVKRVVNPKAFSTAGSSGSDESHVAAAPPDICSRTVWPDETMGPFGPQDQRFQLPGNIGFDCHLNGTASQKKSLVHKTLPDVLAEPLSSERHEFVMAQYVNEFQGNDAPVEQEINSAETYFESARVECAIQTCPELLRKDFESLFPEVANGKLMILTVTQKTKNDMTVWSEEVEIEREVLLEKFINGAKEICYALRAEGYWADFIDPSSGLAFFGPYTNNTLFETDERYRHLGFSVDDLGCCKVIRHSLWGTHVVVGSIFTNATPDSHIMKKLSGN
UniProt O60551, sequence (O60551 whole entry, looked up): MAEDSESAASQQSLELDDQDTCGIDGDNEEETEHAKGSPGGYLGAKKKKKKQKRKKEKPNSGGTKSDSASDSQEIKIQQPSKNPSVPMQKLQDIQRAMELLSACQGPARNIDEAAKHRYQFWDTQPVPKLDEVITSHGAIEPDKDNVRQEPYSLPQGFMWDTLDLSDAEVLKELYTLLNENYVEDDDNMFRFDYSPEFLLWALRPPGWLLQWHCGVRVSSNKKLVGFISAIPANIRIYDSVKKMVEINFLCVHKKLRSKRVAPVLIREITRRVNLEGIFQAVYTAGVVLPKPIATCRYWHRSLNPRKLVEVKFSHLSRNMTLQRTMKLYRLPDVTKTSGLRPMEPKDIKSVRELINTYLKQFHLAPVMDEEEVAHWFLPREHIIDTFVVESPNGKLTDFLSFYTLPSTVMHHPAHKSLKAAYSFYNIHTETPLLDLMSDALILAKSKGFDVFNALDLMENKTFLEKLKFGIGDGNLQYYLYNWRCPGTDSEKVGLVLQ
UniProt Q9Y6R0, sequence (Q9Y6R0 whole entry, looked up): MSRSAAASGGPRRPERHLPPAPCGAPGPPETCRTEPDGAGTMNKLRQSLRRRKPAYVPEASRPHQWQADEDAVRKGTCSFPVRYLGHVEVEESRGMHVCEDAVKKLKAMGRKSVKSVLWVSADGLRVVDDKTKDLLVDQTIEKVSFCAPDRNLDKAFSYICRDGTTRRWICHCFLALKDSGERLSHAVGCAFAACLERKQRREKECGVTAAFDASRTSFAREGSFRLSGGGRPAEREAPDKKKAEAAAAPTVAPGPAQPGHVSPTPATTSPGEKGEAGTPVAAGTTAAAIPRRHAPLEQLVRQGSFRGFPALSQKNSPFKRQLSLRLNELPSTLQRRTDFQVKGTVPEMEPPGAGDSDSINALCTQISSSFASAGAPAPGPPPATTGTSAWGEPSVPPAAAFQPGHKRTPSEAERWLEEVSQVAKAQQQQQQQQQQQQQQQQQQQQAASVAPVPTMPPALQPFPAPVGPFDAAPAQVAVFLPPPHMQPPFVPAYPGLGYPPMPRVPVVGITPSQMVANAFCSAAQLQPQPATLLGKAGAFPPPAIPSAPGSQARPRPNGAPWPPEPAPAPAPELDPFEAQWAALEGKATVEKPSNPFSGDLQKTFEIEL
UniProt P49116, sequence (P49116 whole entry, looked up): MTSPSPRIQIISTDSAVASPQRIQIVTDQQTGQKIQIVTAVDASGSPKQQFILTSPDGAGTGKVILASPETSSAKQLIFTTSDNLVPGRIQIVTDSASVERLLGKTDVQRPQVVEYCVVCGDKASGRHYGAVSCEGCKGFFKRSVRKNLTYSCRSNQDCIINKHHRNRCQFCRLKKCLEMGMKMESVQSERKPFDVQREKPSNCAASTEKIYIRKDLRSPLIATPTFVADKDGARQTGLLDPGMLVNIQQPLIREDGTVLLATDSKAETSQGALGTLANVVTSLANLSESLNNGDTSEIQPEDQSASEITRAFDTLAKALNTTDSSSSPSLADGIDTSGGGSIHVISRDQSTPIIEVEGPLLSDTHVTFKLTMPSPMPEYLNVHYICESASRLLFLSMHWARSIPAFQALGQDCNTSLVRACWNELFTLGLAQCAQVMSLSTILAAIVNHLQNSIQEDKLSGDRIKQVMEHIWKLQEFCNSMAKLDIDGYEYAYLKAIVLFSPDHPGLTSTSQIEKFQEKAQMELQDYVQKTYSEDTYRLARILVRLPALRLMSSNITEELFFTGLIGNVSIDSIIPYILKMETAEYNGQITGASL
UniProt O43809, sequence (O43809 whole entry, looked up): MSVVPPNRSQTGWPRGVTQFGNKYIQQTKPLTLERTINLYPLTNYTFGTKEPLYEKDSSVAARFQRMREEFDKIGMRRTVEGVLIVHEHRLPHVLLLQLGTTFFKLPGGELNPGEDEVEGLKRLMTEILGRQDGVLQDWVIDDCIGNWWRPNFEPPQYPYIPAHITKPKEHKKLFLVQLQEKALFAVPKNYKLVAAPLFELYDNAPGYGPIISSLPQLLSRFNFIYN
UniProt O14524, sequence (O14524 whole entry, looked up): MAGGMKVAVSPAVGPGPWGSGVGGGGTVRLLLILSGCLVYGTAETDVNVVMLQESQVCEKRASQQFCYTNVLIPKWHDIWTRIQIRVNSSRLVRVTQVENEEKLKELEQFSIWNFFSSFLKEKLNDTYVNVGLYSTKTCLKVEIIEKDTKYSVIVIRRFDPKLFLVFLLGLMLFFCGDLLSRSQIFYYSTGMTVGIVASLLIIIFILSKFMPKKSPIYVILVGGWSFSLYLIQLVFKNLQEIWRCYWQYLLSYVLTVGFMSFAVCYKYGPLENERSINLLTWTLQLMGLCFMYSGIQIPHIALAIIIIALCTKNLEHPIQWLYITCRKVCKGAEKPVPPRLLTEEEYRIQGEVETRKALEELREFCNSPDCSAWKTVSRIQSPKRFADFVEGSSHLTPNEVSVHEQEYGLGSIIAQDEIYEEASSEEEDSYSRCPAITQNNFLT
UniProt Q9BZQ8, sequence (Q9BZQ8 whole entry, looked up): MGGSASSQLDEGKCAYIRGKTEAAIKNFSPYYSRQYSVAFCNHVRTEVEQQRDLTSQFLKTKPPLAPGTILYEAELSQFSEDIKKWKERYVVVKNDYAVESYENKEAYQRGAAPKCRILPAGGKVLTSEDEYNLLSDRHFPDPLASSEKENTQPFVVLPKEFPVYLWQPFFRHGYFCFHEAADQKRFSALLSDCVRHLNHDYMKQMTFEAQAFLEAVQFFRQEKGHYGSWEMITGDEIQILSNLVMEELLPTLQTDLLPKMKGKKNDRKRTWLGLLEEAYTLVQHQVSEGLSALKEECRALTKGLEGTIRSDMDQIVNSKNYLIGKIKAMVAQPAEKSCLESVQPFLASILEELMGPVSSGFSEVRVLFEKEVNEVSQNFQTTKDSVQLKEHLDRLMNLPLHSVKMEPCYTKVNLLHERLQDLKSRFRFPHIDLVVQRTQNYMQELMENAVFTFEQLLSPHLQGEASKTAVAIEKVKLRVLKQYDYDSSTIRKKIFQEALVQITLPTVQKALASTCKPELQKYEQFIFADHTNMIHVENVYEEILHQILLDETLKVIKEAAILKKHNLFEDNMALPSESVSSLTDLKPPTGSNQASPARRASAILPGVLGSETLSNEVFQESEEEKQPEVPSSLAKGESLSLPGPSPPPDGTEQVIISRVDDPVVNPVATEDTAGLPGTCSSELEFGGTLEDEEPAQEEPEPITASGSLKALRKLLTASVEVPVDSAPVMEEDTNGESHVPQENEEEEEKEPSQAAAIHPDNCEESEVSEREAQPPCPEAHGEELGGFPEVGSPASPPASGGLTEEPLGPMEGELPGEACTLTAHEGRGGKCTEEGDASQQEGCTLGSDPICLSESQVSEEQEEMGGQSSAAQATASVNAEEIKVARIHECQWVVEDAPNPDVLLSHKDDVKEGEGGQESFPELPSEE
UniProt Q8WX92, sequence (Q8WX92 whole entry, looked up): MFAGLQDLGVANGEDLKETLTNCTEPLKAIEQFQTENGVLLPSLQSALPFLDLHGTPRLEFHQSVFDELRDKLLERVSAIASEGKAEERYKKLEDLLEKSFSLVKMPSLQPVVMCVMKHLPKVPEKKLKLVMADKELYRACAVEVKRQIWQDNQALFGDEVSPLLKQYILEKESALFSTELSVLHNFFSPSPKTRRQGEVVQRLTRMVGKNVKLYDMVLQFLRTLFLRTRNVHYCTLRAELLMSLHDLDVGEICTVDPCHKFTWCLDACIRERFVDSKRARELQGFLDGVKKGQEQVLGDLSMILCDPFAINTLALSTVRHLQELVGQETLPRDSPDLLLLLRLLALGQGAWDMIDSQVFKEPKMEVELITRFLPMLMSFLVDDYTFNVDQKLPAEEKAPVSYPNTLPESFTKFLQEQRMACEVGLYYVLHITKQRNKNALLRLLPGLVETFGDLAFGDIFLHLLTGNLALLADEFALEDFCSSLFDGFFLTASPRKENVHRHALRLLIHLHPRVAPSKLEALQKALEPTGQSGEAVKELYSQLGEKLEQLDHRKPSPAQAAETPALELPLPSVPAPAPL
UniProt Q9HBL8, sequence (Q9HBL8 whole entry, looked up): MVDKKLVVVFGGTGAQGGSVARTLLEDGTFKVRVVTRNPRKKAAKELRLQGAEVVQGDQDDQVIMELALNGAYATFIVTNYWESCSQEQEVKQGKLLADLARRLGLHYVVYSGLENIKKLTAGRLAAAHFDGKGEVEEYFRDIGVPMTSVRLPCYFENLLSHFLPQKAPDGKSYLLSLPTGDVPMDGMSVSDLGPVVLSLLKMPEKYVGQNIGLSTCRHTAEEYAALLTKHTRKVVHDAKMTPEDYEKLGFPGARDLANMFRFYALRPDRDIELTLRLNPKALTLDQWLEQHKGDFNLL

| Target | log2 fold change [1] | log2 fold change [2] | log2 fold change [3] | log2 fold change [4] | log2 fold change [5] | log2 fold change [6] | log2 fold change [7] | log2 fold change [8] | log2 fold change [9] | log2 fold change [10] |
| --- | --- | --- | --- | --- | --- | --- | --- | --- | --- | --- |
| MLX (UniProt Q9UH92) | -0.022 | 0.094 | -0.11 | -0.01 | 0.008 | -0.11 | -0.054 | -0.097 | -0.122 | -0.061 |
| NOL7 (UniProt Q9UMY1) | 0.284 | -0.107 | -0.016 | 0.146 | 0.183 | -0.073 | -0.257 | -0.148 | 0.154 | -0.156 |
| NEU1 (UniProt Q99519) | -0.212 | 0.171 | -0.051 | -0.009 | 0.019 | -0.147 | -0.04 | 0.01 | 0.072 | -0.031 |
| NUDT21 (UniProt O43809) | 0.074 | -0.071 | 0.033 | -0.798 (active) | 0.031 | 0.051 | 0.029 | -0.039 | -0.007 | -0.008 |
| MIS12 (UniProt Q9H081) | -0.05 | 0.017 | -0.062 | -0.048 | -0.114 | 0.037 | -0.028 | 0.005 | 0.016 | 0.071 |
| NCBP2AS2 (UniProt Q69YL0) | -0.504 (active) | -0.018 | 0 | 0.045 | -0.021 | 0.031 | 0.002 | 0.021 | -0.001 | 0.006 |
| MTOR (UniProt P42345) | -0.018 | 0.014 | -0.158 | 0.068 | -0.166 | -0.069 | 0.004 | 0.037 | -0.12 | 0.068 |
| MYL12B (UniProt O14950) | -0.049 | 0.042 | 0.031 | 0.001 | 0.001 | -0.002 | 0.117 | -0.046 | -0.038 | 0.064 |
| MYH10 isoform 3 (UniProt P35580) | -0.046 | 0.033 | -0.049 | -0.001 | -0.057 | 0.004 | 0.056 | 0.011 | -0.083 | 0.059 |
| NEMP1 (UniProt O14524) | -0.147 | 0.065 | -0.186 | 0.004 | -0.009 | 0.003 | -0.007 | -0.025 | 0 | 0.036 |
| NR2C2 isoform 2 (UniProt P49116) | -0.093 | 0.027 | -0.033 | -0.091 | -0.026 | 0.021 | -0.003 | -0.038 | -0.184 | 0.026 |
| NAPG (UniProt Q99747) | 0 | 0.128 | -0.057 | -0.157 | -0.133 | -0.011 | 0.034 | 0.033 | -0.094 | 0.062 |
| MRPS10 (UniProt P82664) | 0.057 | 0.119 | -0.097 | 0.006 | -0.005 | -0.046 | 0.002 | -0.096 | -0.104 | 0.1 |
| NMT2 (UniProt O60551) | 0.021 | 0.047 | 0.018 | 0.083 | -0.088 | -0.031 | -0.003 | 0.03 | -0.015 | 0.041 |
| MRPS22 (UniProt P82650) | 0.233 | 0.137 | -0.21 | 0.044 | -0.024 | 0.012 | 0.003 | 0.017 | -0.11 | 0.15 |
| NUMBL (UniProt Q9Y6R0) | -0.002 | 0.113 | -0.001 | -0.136 | -0.029 | 0.027 | 0.041 | 0.097 | 0.068 | 0.28 |
| MRPL46 (UniProt Q9H2W6) | 0.06 | 0.014 | -0.03 | -0.002 | -0.006 | -0.016 | -0.019 | 0.06 | 0.095 | -0.003 |
| NMRAL1 (UniProt Q9HBL8) | 0.806 (active) | -0.026 | 1.29 (active) | 0.024 | -0.071 | -0.018 | 0.031 | 0.962 (active) | -0.035 | -0.145 |
| NDUFAF6 (UniProt Q330K2) | -0.178 | 0.014 | 0.01 | -0.096 | -0.064 | 0.017 | 0.01 | 0 | -0.11 | 0.028 |
| MMADHC (UniProt Q9H3L0) | 0.038 | 0.054 | -0.068 | -0.173 | -0.155 | 0.023 | -0.138 | -0.063 | 0.024 | -0.005 |
| NARS2 (UniProt Q96I59) | -0.108 | 0.034 | -0.063 | 0.069 | -0.05 | 0.005 | 0.084 | 0.047 | -0.004 | -0.009 |
| NR2C2AP isoform 2 (UniProt Q86WQ0) | 0.037 | 0.03 | -0.072 | 0.003 | -0.095 | -0.008 | 0.028 | -0.016 | 0.007 | 0.072 |
| NIBAN1 (UniProt Q9BZQ8) | -0.013 | 0.121 | -0.041 | -0.383 (active) | -0.14 | -0.057 | 0.001 | -0.035 | -0.04 | 0.013 |
| NUMA1 (UniProt Q14980) | 0.121 | 0.005 | 0.031 | -0.22 | 0.019 | -0.013 | -0.194 | -0.031 | 0.086 | -0.043 |
| NOP53 (UniProt Q9NZM5) | 0.189 | 0.059 | 0.039 | 0.217 | 0.147 | 0.027 | -0.339 | -0.178 | 0.161 | -0.202 |
| NDUFB10 (UniProt O96000) | -0.105 | -0.11 | -0.02 | 0.026 | -0.011 | -0.021 | 0.015 | 0.081 | 0.044 | 0.019 |
| NRF1 isoform 4 (UniProt Q16656) | -0.057 | 0.023 | -0.099 | -0.152 | -0.123 | -0.042 | 0.054 | -0.096 | 0.022 | 0.035 |
| NELFB isoform 2 (UniProt Q8WX92) | -0.088 | 0.046 | -0.135 | -0.123 | -0.189 | 0.05 | 0.032 | 0.014 | -0.081 | 0.03 |
| MSH2 (UniProt P43246) | 0 | 0.04 | -0.003 | -0.103 | -0.038 | 0.034 | 0.024 | 0.035 | -0.063 | 0.156 |
